Molecules are shown by their SMILES. Results filed as inconclusive are left out. Active and inactive are the calls of the source. Calls follow the shape of the dose curve; as a rule, active = well fitted curve in the direction sought with a large enough effect; inconclusive = small, poorly fitted or top-dose-only effect, or another doubt; inactive = no such curve, though single readings can be large or run the other way.
% is scaled to controls: 0 for no effect and ±100 for the full control effect.

The nature of the assay: qHTS Assay for Identifying Gametocytocidal Compounds (AID 743244).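 Also: actives lower the fluorescent signal which means gametocytes are killed.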 Conditions: P. falciparum 3D7 stage III-V gametocytes, alamarBlue, 72 h; max response: hits give low values. The essentials:
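Viability read-out was resazurin reduction (alamarBlue, 24 h) measured at Ex 525/Em 598 nm. Beforehand, late-stage (III-V) 3D7 P. falciparum gametocytes at 20,000 cells/well were incubated with compound 72 h at 37C under 5% CO2.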
In general terms: qHTS replaces the single test concentration by a dilution series.
Consider `OCc1ccc(Cl)cc1Cl`, for which the max response was -2.07% (inactive).

Turning to `CCCCCC(C)N` (stereo not drawn), the max response was 7.89% (inactive).

With `C/C=C1\[C@H]2C=C(C)C[C@]1(N)c1ccc(=O)[nH]c1C2`, the max response was 2.62% (inactive).

Regarding `CC(CN(C)C)C(C)(O)Cc1ccc(Cl)cc1` (stereo not drawn), the max response was -5.22% (inactive).

For the compound `c1ccc2[nH]ccc2c1`, the max response is -5.55% (inactive).

In the case of `CN1C[C@@H]2C[C@H]1CN2c1cc2c(cc1F)c(=O)c(C(=O)O)cn2C1CC1`, the max response was 2.79% (inactive).

On to `Cc1cc(-n2nc3ccc(Cl)cc3n2)c(O)c(C(C)(C)C)c1`, for which the max response is -8.61% (inactive).

Consider `O=C1c2ccccc2S(=O)(=O)N1CCCCN1CCN(c2ncccn2)CC1`, for which the max response was -4.4% (inactive).

As to `C/C=C/C(=O)N(CC)c1ccccc1C`, the max response was 21.1% (inactive).

As to `C[C@@H]1CCC[C@H](C)N1`, the max response is 20.8% (inactive).

As for `CC1(c2ccccc2)OC(C(=O)O)=CC1=O` (stereo not drawn), the max response is 25.1% (inactive).

For `CCCCCCCCCCCCCCCCC(C(=O)O)C(O)(CC(=O)O)C(=O)O` (stereo not drawn), the max response was 6.09% (inactive).

With `NS(=O)(=O)c1cc2c(cc1C(F)(F)F)NCNS2(=O)=O`, the max response is -4.2% (inactive).

For `CN[C@@H]1[C@@H](O)[C@@H](O[C@@H]2[C@H](O)[C@H](O[C@H]3OC(CN)=CC[C@H]3N)[C@@H](N)C[C@H]2N)OCC1(C)O` (stereo partly drawn), the max response was -9.46% (inactive).

With `COc1nccnc1NS(=O)(=O)c1ccc(N)cc1`, the max response is -9.73% (inactive).

On to `OC(CCN1CCCC1)(c1ccccc1)C1CCCCC1` (stereo not drawn), for which the max response was 3.62% (inactive).

Take `CC(=O)N[C@@H](Cc1ccc(O)cc1)C(=O)O`: the max response was -6.61% (inactive).

For `Cc1c(NC(C)C)c(=O)n(-c2ccccc2)n1C`, the max response was -2.3% (inactive).

`Cc1c(Cn2ccnc2)c2ccccc2n1CCC(=O)O`: the max response was -9.07% (inactive).

On to `COc1ccc(C(=O)N2CCN(CC(=O)N3CCOCC3)CC2)cc1`, for which the max response was -4.8% (inactive).

In the case of `CNc1c2c(nn1C)CCCC2`, the max response is 6.79% (inactive).

For `CC(C)CCOC(=O)c1ccc(N(C)C)cc1`, the max response is -13.7% (inactive).

Take `CCc1cccc(CC)c1NC(=O)CN(CC(=O)O)CC(=O)O`: the max response is 12.1% (inactive).

For `NCc1ccc(S(N)(=O)=O)cc1`, the max response was -0.707% (inactive).

For the compound `COCC(=O)Nc1c(I)c(C(=O)NCC(O)CO)c(I)c(C(=O)N(C)CC(O)CO)c1I` (stereo not drawn), the max response was 10.5% (inactive).

Regarding `CC[N+](C)(CC)CCOC(=O)C1c2ccccc2Oc2ccccc21`, the max response was 7.42% (inactive).

Turning to `CC(C)(C)NCC(O)COc1cccc2c1CCC(=O)N2` (stereo not drawn), the max response was 15.2% (inactive).

On to `NNC(=O)CP(=O)(c1ccccc1)c1ccccc1`, for which the max response is -4.41% (inactive).

Regarding `CC(C)c1cc2c(cc1S(=O)(=O)O)[C@@]1(C)CCC[C@@](C)(C(=O)O)[C@@H]1CC2`, the max response was -8.74% (inactive).

Turning to `Cc1cccc(C)c1NC(=O)CC12CCCN1CCC2`, the max response is 0.37% (inactive).

For the compound `CCN(CC)CCOC(=O)C(c1ccccc1)c1ccccc1`, the max response is -5.96% (inactive).

`O=S1(=O)OC(c2ccc(O)cc2)(c2ccc(O)cc2)c2ccccc21`: the max response is 21.8% (inactive).

On to `CCOC(=O)c1cccnc1`, for which the max response was 2.39% (inactive).

For `CN1CCN(C(=O)C2CCCCC2)CC1`, the max response is 11.1% (inactive).

`C=CCSCC1Nc2cc(Cl)c(S(N)(=O)=O)cc2S(=O)(=O)N1` (stereo not drawn): the max response is 15.7% (inactive).

Take `CC(=O)SC[C@@H](Cc1ccccc1)C(=O)NCC(=O)OCc1ccccc1`: the max response is 3.78% (inactive).

`Cn1c([N+](=O)[O-])cnc1COC(N)=O`: the max response was 1.6% (inactive).

Turning to `CCCNC(C)C(=O)Nc1c(C)csc1C(=O)OC` (stereo not drawn), the max response is 7.96% (inactive).

These data come from PubChem BioAssay (NCATS).
